Experimental data reported in PubChem BioAssay AID1493 (National Center for Advancing Translational Sciences (NCATS), 2009).
“And” between values parts separate entries of the source, which are not always exact repeats. Equal entries are not always repeated. Results filed as inconclusive are left out. The source made the active and inactive calls.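 How the source made its calls: active means compound pushes the radio-tagged natural neuropeptide S off its receptor in a binding test; inconclusive means any compound that did not displace the tagged ligand; inactive means never assigned.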

These molecules were tested against Neuropeptide S receptor (Homo sapiens) (UniProt Q6W5P4) (assay: Confirmation Concentration-Response Assay for Antagonists of the Neuropeptide S Receptor: Radioligand Displacement). Conditions: CHO-hNPSR cells, [125I]Y10-NPS displacement, 1.5 h.
Chain of Neuropeptide S receptor (Homo sapiens) (Q6W5P4 whole entry, looked up): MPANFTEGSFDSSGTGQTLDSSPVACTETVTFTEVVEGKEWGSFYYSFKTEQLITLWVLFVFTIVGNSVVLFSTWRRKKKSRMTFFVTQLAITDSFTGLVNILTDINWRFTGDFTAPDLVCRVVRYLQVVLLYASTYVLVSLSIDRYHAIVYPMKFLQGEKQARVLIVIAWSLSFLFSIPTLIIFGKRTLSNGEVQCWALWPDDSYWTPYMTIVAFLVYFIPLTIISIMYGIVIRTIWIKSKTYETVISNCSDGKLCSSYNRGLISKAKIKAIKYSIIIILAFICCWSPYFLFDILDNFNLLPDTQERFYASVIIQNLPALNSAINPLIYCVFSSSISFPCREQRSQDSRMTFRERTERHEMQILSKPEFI
Description: NIH Chemical Genomics Center [NCGC] NIH Molecular Libraries Probe Production centers Network [MLPCN] MLPCN Grant: X01-DA026210-01 Assay Submitter (PI): Heilig, Markus Alexander NCGC Assay Overview: Neuropeptide S receptor (NPSR), previously known as GPR154, is a recently de-orphanized G protein coupled receptor. Its endogenous ligand is the 20 amino acids peptide Neuropeptide S (NPS). […] NPS and its receptor are found in various tissues. Specifically they are highly expressed in brain areas that have been implicated in modulation of arousal, stress and anxiety. Central administration of NPS in mice produces an unusual profile of activity by inducing wakefulness and arousal, while at the same time suppressing anxiety. Therefore, NPSR may represent a novel drug target for the treatment of sleep and anxiety disorders. As one method of confirming the specific activity of compounds active in the primary screen (AID 1461), we developed an assay to measure the displacement of radio-labeled native ligand, NPS, from its receptor in vitro.
The assay was carried out as described (Xu et al. (2004) Neuron, 43: 487-497) with minor modification. Y10-NPS labeled with 125I was bought from NEN Perkin Elmer (Boston, MA). CHO cells stably expressing human NPSR were seeded into 24-well plates and cultured until reaching 90-95% confluency. Cells were washed with 1ml PBS once and then incubated with radioligand with or without compounds or in DMEM medium containing 0.1% bovine serum albumin at 20C for 1.5 hr. Increasing concentrations of compounds or unlabeled human NPS were used to compete with 0.15 nM [125I] Y10-NPS. Nonspecific binding was determined in the presence of 1 uM unlabeled human NPS. Cells were washed twice with cold PBS and lysed with 1 N NaOH. Bound radioactivity was counted in a liquid scintillation counter.

Potency, active:
N#CC1=C(NC=NCc2ccccc2)Oc2ccc3ccccc3c2C1c1ccccc1 (stereo not drawn) 321 nM
COc1cccc(C2c3c(ncn(-c4ccccc4)c3=N)Oc3ccc4ccccc4c32)c1 (stereo not drawn) 266 nM
COc1ccc(C2c3c(ncn(CCN4CCOCC4)c3=N)Oc3ccc4ccccc4c32)cc1OC (stereo not drawn) 256 nM and 190 nM
N=c1c2c(ccn1-c1ccccc1)Oc1ccc3ccccc3c1C2c1ccccc1 (stereo not drawn) 367 nM
CCOC(=O)C1CCCN(c2ncnc3c2oc2ccccc23)C1 (stereo not drawn) 26400 nM
O=C1OC(c2ccccc2)(c2ccccc2)N2CCN(C(=O)NCc3ccc(F)cc3)CC12 (stereo not drawn) 5.62 nM
COc1cccc(C2c3c(ncn(CCN4CCOCC4)c3=N)Oc3ccc4ccccc4c32)c1 (stereo not drawn) 439 nM
CCOC(=O)CC(=O)Nc1ncnc2c1C(c1ccccc1)c1c(ccc3ccccc13)O2 (stereo not drawn) 616 nM
